CF NFkB block: blocks PAF-induced NF-kB reporter in cystic fibrosis cells. inhibition, % at 5 µM. KKLEB NF-kB-GFP reporter, GFP fluorescence overnight. 360,000 compounds, 0.86% hits;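 active means at least 50% inhibition at 5 µM, scaled per plate between neutral and stimulator controls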;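 further: PAF is a Pseudomonas aeruginosa culture filtrate used as stimulus; plate controls were PAF-stimulated DMSO wells for no effect and unstimulated DMSO wells for full effect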
Peg3 prom inh-1: Peg3 promoter activity inhibition; HeLa PEG-Prom luciferase reporter, luminescence, overnight; inhibition, % at 20 µM; 360,000 compounds, 1.7% hits; AID 588405;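 active means inhibition of at least 50% at 20 µM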
C8 TRAIL sens: sensitizes caspase-8 expressing cells to TRAIL. inhibition (viability loss, TRAIL sensitization), % at 10 µM. NB7+C8 cells + TRAIL, ATPlite viability luminescence. 360,000 compounds, 1% hits;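 active means compounds causing at least 50% loss of cell viability in the single-dose screen, relative to plate controls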
KKLEB tox: reduces viability of KKLEB cystic fibrosis airway cells | KKLEB CF airway cells viability, ATPlite luminescence, overnight; stronger effect = lower value; cells stimulated with P. aeruginosa culture filtrate | activity change (cytotoxicity), % at 5 µM | 360,000 compounds, 0.36% hits;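 active means corrected activity change at or below -50% at 5 µM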
HIF-2a inh: blocks HIF-2a reporter activity; 786-0 RCC cells HIF-2a reporter, luciferase luminescence, overnight; inhibition, % at 18.8 µM; 360,000 compounds, 0.72% hits;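 active means inhibition of the luminescence signal of 40% or more relative to plate controls, in a single-dose primary screen at 18.75 µM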
PPC-1+TRAIL kill: PPC-1 cancer cell killing with TRAIL present; 220,000 compounds, 0.41% hits; cell killing (% activity), % at 4 µM or 5 µM; AID 1443; PPC-1 cells + TRAIL, ATPLite viability luminescence;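 active means cell killing above 50% in the first pass at 4 µM, then a duplicate retest at 5 µM averaging 50% or more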;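 further: plate controls were cells with TRAIL plus DMSO for no effect and medium-only wells lacking cells for full effect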
Peg3 prom inh-2: Peg3 promoter inhibition confirmation; inhibition, % at 20 µM; 1,300 compounds, 84% hits; HeLa PEG-Prom luciferase reporter, luminescence, overnight; shares compounds with Peg3 prom inh-1;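 active means at 20 µM dose, 40% or more inhibition averaged across four replicates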
CF NFkB inh conf: confirmation of cystic fibrosis induced NF-kB inhibitors. inhibition, % at 5 µM. shares compounds with CF NFkB block. AID 602472. KKLEB CF airway cells, PAF-induced NF-kB-GFP fluorescence, overnight. 1,300 compounds, 64% hits; in the data active means inhibition above about 40%;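 further: stimulus PAF is a Pseudomonas aeruginosa filtrate and not platelet activating factor; plate controls were DMSO wells with stimulus for no effect and unstimulated DMSO wells for full effect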
Mdm2-MdmX confirm: confirmation of inhibitors of human Mdm2/MdmX interaction, set 2. inhibition, % at 8 µM. SaOS-2 split-luciferase Mdm2/MdmX complementation, luminescence. 740 compounds, 99% hits. shares compounds with HIF-2a inh;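 active means mean inhibition of the luminescence signal across two replicates at or above 26 percent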
Target sequence (O15151 whole entry, looked up): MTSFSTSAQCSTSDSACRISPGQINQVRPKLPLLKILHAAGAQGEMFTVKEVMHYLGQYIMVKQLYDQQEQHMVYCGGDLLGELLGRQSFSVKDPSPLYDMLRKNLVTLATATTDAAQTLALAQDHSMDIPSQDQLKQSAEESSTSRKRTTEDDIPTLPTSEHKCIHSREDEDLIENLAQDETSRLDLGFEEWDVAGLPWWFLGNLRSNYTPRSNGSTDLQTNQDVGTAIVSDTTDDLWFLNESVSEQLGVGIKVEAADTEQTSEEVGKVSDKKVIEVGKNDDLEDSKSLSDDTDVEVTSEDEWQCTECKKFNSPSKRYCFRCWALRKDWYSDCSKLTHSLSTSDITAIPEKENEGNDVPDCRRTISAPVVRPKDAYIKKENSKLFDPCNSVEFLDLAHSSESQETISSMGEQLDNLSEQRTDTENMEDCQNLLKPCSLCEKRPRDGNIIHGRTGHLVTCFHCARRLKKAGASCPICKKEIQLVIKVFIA
Target sequence (Q00987 whole entry, looked up): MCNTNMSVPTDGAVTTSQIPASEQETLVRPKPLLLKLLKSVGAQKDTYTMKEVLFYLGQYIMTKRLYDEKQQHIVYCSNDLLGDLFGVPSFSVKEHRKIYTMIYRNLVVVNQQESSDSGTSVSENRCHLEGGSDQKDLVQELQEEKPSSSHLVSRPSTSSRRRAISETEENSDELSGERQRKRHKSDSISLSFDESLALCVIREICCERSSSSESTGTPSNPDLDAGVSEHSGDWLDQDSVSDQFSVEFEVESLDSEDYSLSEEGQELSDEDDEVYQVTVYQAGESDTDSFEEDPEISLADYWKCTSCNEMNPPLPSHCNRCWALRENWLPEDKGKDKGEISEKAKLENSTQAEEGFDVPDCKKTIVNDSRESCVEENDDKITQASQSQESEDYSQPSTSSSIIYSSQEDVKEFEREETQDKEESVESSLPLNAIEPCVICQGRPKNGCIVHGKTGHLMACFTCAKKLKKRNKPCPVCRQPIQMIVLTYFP
Starred values were filed as active, the others as inactive; . = no result given. Most compounds without a hit are left out; they make up all but 3.1% or so of the library.

SMILES	CF NFkB block	Peg3 prom inh-1	C8 TRAIL sens	KKLEB tox	HIF-2a inh	PPC-1+TRAIL kill	Peg3 prom inh-2	CF NFkB inh conf	others
COc1ccc(-n2ncc3c(N(C)C4CCCCC4)ncnc32)cc1	11	71*	85*	-79*	70*	.	71*	.
O=C(Nc1cccc(OC(F)(F)F)c1)c1ccc(-c2cccnc2)c2ccoc12	-14	-136	18	-3	-192	.	.	.
CC(C)CN1CCC1(C)C(=O)Nc1cc(-c2ccccc2)nn1C (configuration not stated)	4	6	8	-9	-13	.	.	.
COc1cccc(C(C)=C2SC(=S)NC2=O)c1	14	-37	-2	-7	-31	.	.	.
COc1ccc(N(C(=O)CCl)C(C(=O)NC2CCCCC2)c2cccnc2)cc1 (configuration not stated)	38	100*	94*	-42	31	22	99*	.	Mdm2-MdmX confirm=103*
CCCC(=O)NC(c1ccc(Cl)cc1)c1ccc2cccnc2c1O (configuration not stated)	-27	57*	15	0	25	.	65*	.	Mdm2-MdmX confirm=92*
Cc1cc([N+](=O)[O-])nn1Cc1ccc(C(=O)N/N=C/c2ccc(F)cc2)cc1	7	-8	-14	-1	-10	5	.	.
CCCN1C=CC(=C2C(=O)c3ccccc3C2=O)C=C1	-4	105*	91*	-61*	90*	26	94*	.	Mdm2-MdmX confirm=99*
CC1(C)CC(=O)C=C(c2n[nH]nc2C2CCCCC2)C1	-3	6	-1	6	-11	.	.	.
CN(C)c1ncnc2[nH]ncc12	18	2	-24	-7	6	.	.	.
O=[N+]([O-])c1cccc(-c2ccc(CN3CCCCC3)o2)c1	8	-25	-4	-13	-18	.	.	.
CN(CC(=O)Nc1ccccc1C(F)(F)F)Cc1c(O)ccc2ccccc12	1	1	12	0	17	.	.	.
COC(=O)CSc1nnc([C@H](Cc2ccccc2)NC(=O)OC(C)(C)C)o1	0	8	-5	0	22	-10	.	.
O=c1cc(-c2ccc(O)cc2)oc2ccc3ccccc3c12	-262	67*	90*	-61*	72*	.	75*	.
Cc1cc(C)c2sc(NNC(=O)c3ccc(S(=O)(=O)N4CCc5ccccc5C4)cc3)nc2c1	12	59*	15	-12	4	20	76*	.	Mdm2-MdmX confirm=87*
CCCCC(=O)NC(c1ccccc1OC)c1ccc2cccnc2c1O (configuration not stated)	-17	62*	10	-7	13	24	69*	.	Mdm2-MdmX confirm=87*
Cc1ccc2nc(-c3ccccn3)cc(C(=O)NC3CCN(C)CC3)c2c1	.	.	.	.	.	-15	.	.
CCOC(=O)c1c(NC(C)=O)sc2c(OCC(O)CNC(C)(C)C)c(Br)ccc12 (configuration not stated)	-28	108*	0	-23	20	.	99*	.	Mdm2-MdmX confirm=103*
CC1CCCCN1C(=O)c1cccc(NC2=C(Cl)C(=O)N(Cc3ccccc3)C2=O)c1 (configuration not stated)	57*	52*	16	-44	18	.	54*	-104
O=C(Nc1ccccc1)c1nc[nH]c1C(=O)NCCCCNC(=O)c1[nH]cnc1C(=O)Nc1ccccc1	54*	60*	29	-13	4	.	56*	59*
CC1(C(=O)O)CCN1C(=O)c1cccc(C(F)(F)F)c1 (configuration not stated)	-2	-2	-24	9	-1	.	.	.
O=S1(=O)C[C@H](N2CCN(CC3CC3)CC2)[C@@H](COCc2ccccc2)N1	-10	4	6	3	5	.	.	.
CNC(=O)OCc1nc(SC2CCCCO2)n(C)c1COC(=O)NC (configuration not stated)	17	4	-7	-11	5	.	.	.
COc1cc(CNC(=O)c2cc(-c3cc(Cl)ccc3C)n[nH]2)cc(OC)c1	-6	-13	-39	-5	-20	.	.	.
CCOC(=O)C1CCCN(S(=O)(=O)c2cc3c4c(c2)CCC(=O)N4CCC3)C1 (configuration not stated)	-19	-3	11	9	13	.	.	.
SMILES	CF NFkB block	Peg3 prom inh-1	C8 TRAIL sens	KKLEB tox	HIF-2a inh	PPC-1+TRAIL kill	Peg3 prom inh-2	CF NFkB inh conf	others
CN(C)S(=O)(=O)c1cccc(NC(=O)CSc2nc3c(cc2C#N)C(=O)CC(C)(C)C3)c1	58*	60*	16	-20	-12	18	60*	35
CCCC(=O)NC(c1ccc(C)cc1)c1ccc2cccnc2c1O (configuration not stated)	-3	63*	8	7	11	.	67*	.	Mdm2-MdmX confirm=89*
COC(=O)c1ccccc1NC(=O)CSc1nc2ccsc2c(=O)n1Cc1ccc(C(=O)O)cc1	-8	-6	5	-4	11	.	.	.
CN(C)CCCN1c2ccccc2Sc2ccc3ccccc3c21	20	61*	-4	6	-14	.	98*	.
CC(=O)NC(c1ccc(Cl)cc1Cl)c1ccc2cccnc2c1O (configuration not stated)	-12	56*	15	7	25	.	59*	.	Mdm2-MdmX confirm=86*
Cc1c(Cl)cccc1NC(=S)NCCC(c1ccccc1)c1ccccc1	8	31	-24	-3	27	18	.	.
CCCN(CC(=O)Nc1ccccc1C)C(=O)CCl	12	64*	91*	-12	39	36	46*	.	Mdm2-MdmX confirm=95*
COc1ccccc1CN(C)C(=O)c1cc(-c2cc(OC)c(OC)c(OC)c2)nc2ccccc12	74*	53*	11	-32	-2	.	56*	10
CCNC(=S)NNC(=O)c1cc(-c2cccc(OC)c2)nc2ccccc12	-10	-103	21	-4	-119	51*	.	.
CC(=O)Nc1ccc(OS(=O)(=O)c2ccccc2C)cc1	-6	-20	1	3	-34	13	.	.
COc1cc(C(=O)Nc2ccc3oc(-c4cccnc4)nc3c2)cc(OC)c1OC	6	52*	13	-11	8	12	43*	.
